Conditions in all cases: 25 µM; exposure: 24-48 hpf
Test [1] has as its system Danio rerio Tg(wt1b:EGFP) embryo, pronephros. Briefly: glomerular separation, fold change vs DMSO control; higher = glomeruli further apart (abnormal). The method, boiled down: (§1)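 Dechorionated Tg(wt1b:EGFP) zebrafish embryos were incubated at 28.5°C from 24 to 48 hpf with 25 μM compound in HEPES-buffered E3 containing 0.5% DMSO and 0.003% PTU. Distances and angles between 16 manually set points on maximum projections of dorsal pronephros images were measured in Fiji, with values over 2 SD from the feature mean excluded. Each feature is a fold change relative to the mean of same-day DMSO-treated embryos.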

Test [2] has the same test system. Briefly: glomerular width (mean of left and right), fold change vs DMSO control; higher = wider glomerulus. Put shortly: as §1
Test [3] shares this test system. Briefly: fraction of imaged embryos annotated as normal kidney; higher = less nephrotoxic; extreme values may be limits of the assay. Put shortly: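 From 24 to 48 hpf at 28.5°C, dechorionated Tg(wt1b:EGFP) zebrafish embryos in 12-well plates were kept in 5 mM HEPES-buffered E3 with 0.003% PTU, 0.5% DMSO and 25 μM compound. Pronephroi were imaged by widefield fluorescence at 470 nm and judged by eye from maximum projections. Reported is the proportion of embryos per treatment in the normal-kidney category.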

Test [4] shares this test system. Briefly: pronephric angle neck segment to proximal convoluted tubule (mean of left and right), fold change vs DMSO control; higher = larger pronephric angle. Put shortly: as §1

The source of these data is the supplement of paper PMC7366291.

Where a name gives a salt, the structure may show the parent alone. ± gives the standard deviation or the standard deviation of the averaged measurements.

For `CC(COc1ccccc1)N(CCCl)Cc1ccccc1` (stereo not given) [Phenoxybenzamine hydrochloride], the glomerular separation in test [1] amounted to 1.05 ± 0.59. For the same molecule, in test [2], the glomerular width was found to be 0.834 ± 0.03. Also, in test [3], the “fraction of imaged embryos annotated as normal kidney” value (shortened to “fraction of imaged embryos annotated”) was 0.583. In test [4], the “pronephric angle neck segment” value stood at 1.15 ± 0.036.

With `COCCCC/C(=N\OCCN)c1ccc(C(F)(F)F)cc1` [Fluvoxamine maleate], the glomerular separation in test [1] is 1.05 ± 0.39. This molecule also displayed a glomerular width in test [2] of 0.91 ± 0.015. Besides, the “fraction of imaged embryos annotated” value in test [3] turned out to be 1. Further, the “pronephric angle neck segment” value in test [4] stood at 0.996 ± 0.018.

`C[C@@](Cc1ccc(O)c(O)c1)(NN)C(=O)O` [Carbidopa] gave a glomerular separation in test [1] of 1.24 ± 0.38. Moreover, the glomerular width in test [2] came out at 1.0027 ± 0.00014. Moreover, the “fraction of imaged embryos annotated” value in test [3] stood at 0.833. In test [4], the “pronephric angle neck segment” value amounted to 1.047 ± 0.0029.

Regarding `CC(C)C(=O)Nc1ccc([N+](=O)[O-])c(C(F)(F)F)c1` [Flutamide], the glomerular separation in test [1] was found to be 1.54 ± 1.1. Besides, the glomerular width in test [2] was 1.12 ± 0.03. For the same molecule, the “fraction of imaged embryos annotated” value in test [3] worked out at 0.667. Further, the “pronephric angle neck segment” value in test [4] is 1.05 ± 0.031.

For the molecule `Nc1c2ccccc2nc2ccccc12` [Aminacrine], in test [1], the glomerular separation stood at 0.947 ± 0.57. In test [2], this molecule gave a glomerular width of 1.01 ± 0.055. The “fraction of imaged embryos annotated” value in test [3] amounted to 1. Further, the “pronephric angle neck segment” value in test [4] was 0.996 ± 0.028.

Regarding `CC[C@H](C)C(=O)O[C@H]1C[C@H](O)C=C2C=C[C@H](C)[C@H](CC[C@@H](O)C[C@@H](O)CC(=O)O)[C@H]21` [Pravastatin], the glomerular separation in test [1] came to 1.12 ± 0.39. Moreover, in test [2], the glomerular width turned out to be 0.865 ± 0.051. Moreover, the “fraction of imaged embryos annotated” value in test [3] turned out to be 1. In addition, the “pronephric angle neck segment” value in test [4] came to 1.03 ± 0.035.

The molecule `Cc1nc2n(c(=O)c1CCN1CCC(c3noc4cc(F)ccc34)CC1)CCCC2` [Risperidone] displayed a glomerular separation in test [1] of 0.741 ± 0.16. For the same molecule, the glomerular width in test [2] was 1.04 ± 0.043. In test [3], the “fraction of imaged embryos annotated” value amounted to 1. Moreover, the “pronephric angle neck segment” value in test [4] was found to be 0.974 ± 0.021.

As to `CCN(CC)CCOC(=O)C1(C2CCCCC2)CCCCC1` [Dicyclomine hydrochloride], in test [1], the glomerular separation is 1.3 ± 0.41. Moreover, the glomerular width in test [2] amounted to 1.12 ± 0.03. The “fraction of imaged embryos annotated” value in test [3] was 0.727. Also, the “pronephric angle neck segment” value in test [4] was found to be 1.16 ± 0.077.

In test [1], `CO[C@@]1(NC(=O)CSCC#N)C(=O)N2C(C(=O)O)=C(CSc3nnnn3C)CS[C@@H]21` [Cefmetazole sodium salt] displayed a glomerular separation of 0.79 ± 0.16. Moreover, the glomerular width in test [2] stood at 1.004 ± 0.0038. Also, the “fraction of imaged embryos annotated” value in test [3] was 0.917. In test [4], the “pronephric angle neck segment” value was found to be 0.944 ± 0.042.

In test [1], `Clc1ccc(C(Cn2ccnc2)OCc2c(Cl)cccc2Cl)c(Cl)c1` (stereo not given) [Isoconazole] returned a glomerular separation of 3.36 ± 1.9. In test [2], this molecule came in with a glomerular width of 0.669 ± 0.052. Also, the “fraction of imaged embryos annotated” value in test [3] amounted to 0.167. Further, in test [4], the “pronephric angle neck segment” value was 1.64 ± 0.076.
